Test results published in PubChem BioAssay AID2315 (National Center for Advancing Translational Sciences (NCATS), 2010).
“And” between values parts separate entries of the source, which are not always exact repeats. Identical values can stand only once. Hit rate of the full screen: of about 290,000 compounds, about 27,000 (9.3%) were called active. What follows is part of a selection rich in actives, with near analogues and random picks from the rest. A number with no mark means an inactive call. No stated cut-off is given here; in the data, active means inhibition mostly above about 28% (no sharp cut-off); inactive means mostly below about 43%.

Test: A qHTS for Small Molecule Inhibitors of Shiga Toxin; further: 0% is about no effect
Conditions: Vero cells, Shiga toxin protein synthesis inhibition reporter; at 38.7 µM, active compounds read high

Row | SMILES | inhibition
1 | CCOc1ccc(C2NC(=S)NC3=C2CCc2ccccc23)cc1 (stereo not drawn) | 50.5% (active)
2 | CCC(=O)OCCNc1nc(-c2ccccc2)nc2ccccc12 | -14.7%
3 | COc1ccc(OCCC(=O)c2ccc(OC)cc2)cc1 | -6.88%
4 | CN(c1ccccc1)S(=O)(=O)c1cccc(NC(=O)Cc2c(F)cccc2Cl)c1 | -0.293%
5 | CC1=C(C(N)=O)C(c2ccc(F)cc2)n2nc(CCCO)nc2N1 (stereo not drawn) | -5.77%
6 | CCn1c2ccccc2c2cc(NC(=O)COC(=O)c3ccccc3Br)ccc21 | -4.15%
7 | COC(c1ccccc1)(c1ccccc1)C(Oc1nc(C)cc(C)n1)C(=O)O (stereo not drawn) | -2.84%
8 | COc1cccc(/C=N/NC(=O)c2[nH]nc3c2CCc2ccccc2-3)c1O | 12.7%
9 | CCN(c1ccccc1)S(=O)(=O)c1cc2c(cc1C)n(C)c(=O)c(=O)n2C | 10.4%
10 | Cc1ccc(/C=N/NC(=O)CSc2ccccn2)o1 | 17.6%
11 | COc1cc(C(=O)OC2CCOC2=O)c([N+](=O)[O-])cc1OC (stereo not drawn) | -8.09%
12 | O=C(Cc1c(Cl)cccc1Cl)NC1CC1 | -3.23%
13 | OCCCNc1nccc(-c2cc(Nc3cccc(Cl)c3)ncn2)n1 | 51.3% (active)
14 | COc1ccc(CNC(=O)c2cc(C(=O)C3CC3)c[nH]2)cc1 | 27.9%
15 | O=C(Oc1ccccc1C(=S)N1CCCCC1)c1cc([N+](=O)[O-])cc([N+](=O)[O-])c1 | 13%
16 | CC(C)(C)NC(=O)Cn1cnc([N+](=O)[O-])n1 | -6.78%
17 | Cc1cc(-c2nnc(SCC(=O)Nc3ccc(S(N)(=O)=O)cc3)n2N)n[nH]1 | -4.71%
18 | S=C(NCCC1=CCCCC1)Nc1ccccc1 | 72.2% (active)
19 | CCc1cccc(C)c1NS(=O)(=O)c1cc(Br)cnc1N | -8.52%
20 | Cc1nc2ccccc2nc1N/N=C/c1ccc(O)cc1O | 55.6% (active)
21 | CCN(CC)C(=O)CSc1ncnc2c1cnn2-c1ccccc1 | 66.2% (active)
22 | S=c1[nH]nc(CSCc2ccc(Cl)cc2Cl)n1-c1ccccc1 | -6.51%
23 | O=C(NCC(=O)N1CCN(c2ncc(C(F)(F)F)cc2Cl)CC1)c1ccc(Br)o1 | -3.85%
24 | CCC1C/C(=C/c2cccs2)C(=O)/C(=C/c2cccs2)C1 (stereo not drawn) | -3.18%
25 | COc1cccc(NC(=O)Nc2nnc(N3CCCCC3C)s2)c1 (stereo not drawn) | 53.2% (active)

Row | SMILES | inhibition
26 | COc1ccc(NC(=O)CN2C(=O)CSc3ccc(S(=O)(=O)N4CCC(C)CC4)cc32)cc1 | 1.63%
27 | NC(=O)N1CCc2ccccc21 | -9.66%
28 | O=C(CNC(=O)[C@@H]1Cc2ccccc2CN1)NC1CCCCC1 | -13.1%
29 | COc1cc(/C=N/NC(=S)Nc2cccnc2)cc(OC)c1O | -4.42%
30 | CS(=O)(=O)N(CC(=O)N1CCN(c2cccc(Cl)c2)CC1)c1ccccc1 | -4.1%
31 | C/C(=N\NC(=O)c1ccc2ccccc2c1)c1cccnc1 | 43.1%
32 | O=C(CCCO)N/N=C/c1cc(Br)ccc1O | 13.6%
33 | O=C(Nc1ccc(Br)cn1)c1ccc([N+](=O)[O-])o1 | 50.9% (active)
34 | CC(Cc1cccs1)NC(=O)c1cccc(Cl)c1 (stereo not drawn) | 62% (active)
35 | Cc1nn(CCCC(=O)NCc2ccccc2Cl)c(=O)c2nccn12 | -3.9%
36 | O=C(CCc1ccccc1)Nc1ncc([N+](=O)[O-])s1 | 85.8% (active)
37 | O=C(c1ccccc1)c1ccc(OCC(O)CN2CCCC2)cc1 (stereo not drawn) | 2.19%
38 | O=C(Cc1coc2ccc3ccccc3c12)NCc1cccs1 | 1.44%
39 | CC(C)c1c(C(=O)N/N=C/c2ccccc2C(=O)O)nnn1-c1nonc1N | 0.546%
40 | COCCCNC(=S)NC(=O)c1ccccc1 | 50.8% (active)
41 | Brc1ccc(-c2n(-c3ccccn3)c3ccccc3[n+]2-c2ccccn2)cc1 | 12.9%
42 | CCOC(OCC)OCC | 11.5%
43 | Nc1nc(NCc2ccccc2)n(-c2ccccc2)n1 | -6.24%
44 | CC(=O)Nc1ccc(N2C(=O)CC(Sc3nccc(C)n3)C2=O)cc1 (stereo not drawn) | -3.46%
45 | COc1ccc(S(=O)(=O)N2CN(CCc3ccc(OC)c(OC)c3)c3nc4ccccc4nc32)cc1 | -10.2%
46 | CC(=O)Nc1ccc(NC(=O)CSc2nnnn2-c2ccccc2F)cc1 | 61.1%
47 | Oc1c(Br)cccc1/C=N/Nc1c(F)c(F)c(F)c(F)c1F | 16%
48 | CCCN(CCC)c1ccc(C(O)c2nnc(-c3ccccc3)o2)cc1 (stereo not drawn) | 29.6%
49 | CC1CCC(NC(=O)CN(C)S(=O)(=O)c2ccc3c(c2)c(=O)n(C)c(=O)n3C)CC1 (stereo not drawn) | -2.58%
50 | CC(=O)N1c2ccc(S(=O)(=O)N3CCCC(C(=O)Nc4cccc(F)c4)C3)cc2CC1C (stereo not drawn) | -2.88%

Row | SMILES | inhibition
51 | O=C(Nc1nnc(SCc2ccccc2)s1)c1ccco1 | 55.6%
52 | Cc1c(Br)c([N+](=O)[O-])nn1CC(=O)Nc1sc2c(c1C(=O)OC(C)C)CCC(C)C2 (stereo not drawn) | -7.24%
53 | CC1(C)NC(=O)N(CC(=O)Nc2cc(C(F)(F)F)cc(C(F)(F)F)c2)C1=O | 10.9%
54 | COc1c(O)cc2oc(-c3ccc(O)c(O)c3)cc(=O)c2c1O | 69.1% (active) and 69% (active)
55 | CCOc1ccc(N(CC)S(=O)(=O)c2cccc3nsnc23)cc1 | -2.2%
56 | CCOC(=O)C1CCN(C(=O)COc2cccc3ccccc23)CC1 | 34.7% (active)
57 | O=c1cc(-c2ccc(O)cc2)oc2c(-c3cc(-c4cc(=O)c5c(O)cc(O)cc5o4)ccc3O)c(O)ccc12 | -1.7%
58 | COc1ccc(C)cc1S(=O)(=O)N1CCN(S(=O)(=O)c2cc(C(=O)O)ccc2C)CC1 | -1.74%
59 | COc1ccc(S(=O)(=O)n2cnc3ccccc32)c(C)c1 | -9.95%
60 | COCCNc1ncnc2c1nc1n2CCCC1 | -7.74%
61 | Nc1cc(N)nc(SCc2cccc(F)c2)n1 | 62.3% (active)
62 | COc1ccc2c(c1)C(NS(=O)(=O)OCC(Cl)(Cl)Cl)CCC2 (stereo not drawn) | -7.98%
63 | Clc1ccc(Nc2nc(-c3cccs3)cs2)nc1 | 70.3% (active)
64 | Cc1cccc[n+]1CC(=O)c1ccccc1 | 5.04%
65 | O=C(CN1CCN(S(=O)(=O)c2ccc(Cl)s2)CC1)NCc1ccc(Cl)cc1 | 34.8% (active)
66 | COc1cc(C(=O)N2CCN(C)CC2)cc(OC)c1OC | -8.49%
67 | CCc1c(C)nc(N)n2c(SCC(=O)NC3CCCCC3)nnc12 | -19.4%
68 | COCCN1CCN(C(=O)c2cc(COc3ccc(F)cc3Cl)on2)CC1 | -23.4%
69 | COc1ccc(NC(=O)CCC(=O)Nc2nnc(C3CCCCC3)s2)cc1 | -3.77%
70 | Nc1nc(SCC(=O)NCCN2CCOCC2)nc2sc3c(c12)CCC3 | 7.28%
71 | O=C(N[C@@H](Cc1ccccc1)C(=O)OCc1ccccc1)c1nc[nH]c1C(=O)N[C@@H](Cc1ccccc1)C(=O)OCc1ccccc1 | -7.22%
72 | CCOc1ccc(NC(=O)c2ccc(NC(=O)C3CCCO3)cc2)cc1 (stereo not drawn) | 0.828%
73 | Cc1nnc(NC(=O)/C=C/c2ccco2)s1 | 45.9% (active)
74 | COc1ccccc1-n1c(SCC(=O)Nc2cccc(C(=O)O)c2)nnc1-c1ccccc1O | 6.46%
75 | Cc1cccc(NC(=S)NC(=O)c2ccc(Br)o2)c1 | 105% (active)

Row | SMILES | inhibition
76 | CCc1nn(CC(=O)N2CCN(CC)CC2)c(=O)c2cccn12 | -0.821%
77 | O=c1[nH]cccc1-c1nc2ccccc2n1Cc1ccc(Cl)cc1 | -20.4%
78 | CN(C(=O)CN1C(=O)/C(=C/c2ccc(Cl)cc2)SC1=S)C1CCS(=O)(=O)C1 (stereo not drawn) | -7.14%
79 | CC(=O)c1c(C)oc2ccc(NS(=O)(=O)c3ccc(C(=O)O)cc3)cc12 | 18.1%
80 | COc1ccccc1N1CCN(C(=O)c2cc(=O)c3cc(C)ccc3o2)CC1 | 19.1%
81 | O=c1c2ccccc2ncn1/N=C/c1ccccc1 | 89.3% (active)
82 | N#C/C(=C/c1ccc(-c2ccccc2[N+](=O)[O-])o1)C(=O)NCCN1CCCCC1 | 6.58%
83 | COc1ccc2cc(C(=O)NCC3CCCO3)[nH]c2c1 (stereo not drawn) | 81.7% (active)
84 | O=C(CSc1ncn[nH]1)Nc1nc(-c2cccc([N+](=O)[O-])c2)cs1 | 8.25%
85 | Cn1nnc(NC(=S)NC(=O)c2ccccc2)n1 | 64.6% (active)
86 | Cc1cc(NC(=O)CSCc2ccccc2C)no1 | 48.6%
87 | CC(C)(C)c1ccc(/C=C/C(=O)NCCCn2ccnc2)cc1 | -13.7%
88 | CCCc1nnc(SCC(=O)N2C(C)CCCC2C)n1CC (stereo not drawn) | 3.99%
89 | CCOc1ccccc1-c1cc(C(=O)N/N=C(\C)c2cccnc2)c2ccccc2n1 | -30.4%
90 | Nc1nc(NCC2CCCO2)nc(Nc2ccccc2F)c1[N+](=O)[O-] (stereo not drawn) | 3.33%
91 | CSc1ccc(/C=N\NC(=O)CC(=O)NC(C)C)cc1 | 14.5%
92 | COc1ccc(CCNC(=O)CCC(=O)NC2CCCCC2)cc1OC | 10.5%
93 | O=C(c1cccc([N+](=O)[O-])c1)N1CCN(Cc2ccccc2)CC1 | -0.104%
94 | COc1cc(/C=N/NC(=O)c2cccnc2)ccc1OC(=O)c1cccc(Br)c1 | -22.1%
95 | O=C(O)CCCN1C(=O)c2ccccc2Sc2ncccc21 | -5.85%
96 | CCOC(=O)c1c(N)nn(C(=O)c2ccccc2)c1-c1ccccc1 | -3.34%
97 | CCN1CCN(C(=O)C2CCCN(S(=O)(=O)c3ccc(OC)c(OC)c3)C2)CC1 (stereo not drawn) | 11.9%
98 | O=C1CSc2ccc(S(=O)(=O)NCc3ccccc3)cc2N1 | -7.81%
